According to PubChem BioAssay (NCI):
About 83,000 compounds went through this panel and 20% of them were active in at least one assay; those are over-represented in the sample as a whole.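 Cell lines were cultured in 96-well plates, exposed to a single compound concentration, and assessed for percent growth 48 hours later.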 Calls of active or inactive are those of the source. How the source made its calls: active means growth percent below 10; inactive means the rest.

Assays:
Experiment in all cases: NCI-60 one-dose screen, 48 h (100 = growth as untreated, 0 = no growth, -100 = all killed)
Details in all cases: 10 µM unless noted
SK-MEL-2 melanoma = system: SK-MEL-2 melanoma
EKVX NSCLC = system: EKVX NSCLC
SN12C renal = system: SN12C renal
TK-10 renal = system: TK-10 renal
ACHN renal = system: ACHN renal
CAKI-1 renal = system: CAKI-1 renal
A498 renal = system: A498 renal
CCRF-CEM leukemia = system: CCRF-CEM leukemia
MOLT-4 leukemia = system: MOLT-4 leukemia
UO-31 renal = system: UO-31 renal

Measured: growth

Cn1cc(-c2nc(-c3c[nH]c4ncccc34)cs2)c2cc(Br)ccc21
inactive: SK-MEL-2 melanoma 77.6% | EKVX NSCLC 75.2% | SN12C renal 87.1% | TK-10 renal 63.5% | ACHN renal 58.7% | CAKI-1 renal 78% | A498 renal 68.4% | CCRF-CEM leukemia 58.9% | MOLT-4 leukemia 69.1%

Fc1cccc(-c2[nH]nc3nc(Nc4cccnc4)sc23)c1
inactive: SK-MEL-2 melanoma 46.6% | EKVX NSCLC 57% | UO-31 renal 46.2% | TK-10 renal 77.3% | ACHN renal 61.5% | CAKI-1 renal 21.4% | A498 renal 84.2% | CCRF-CEM leukemia 28.8% | MOLT-4 leukemia 48.5%

COC(=O)[C@]12CC[C@@H](C)[C@H](C)[C@@H]1C1=CC[C@@H]3[C@@]4(C)C=C(O)C(=O)C(C)=C4CC[C@@]3(C)[C@]1(C)CC2
inactive: SK-MEL-2 melanoma 27% | SN12C renal 18.9% | UO-31 renal 34.3% | ACHN renal 22.4% | CAKI-1 renal 33.4% | A498 renal 81.5%
active: EKVX NSCLC 1.05% | CCRF-CEM leukemia -26.2% | MOLT-4 leukemia -15.9%

COCCNC1=C(Cl)C(=O)c2ccccc2C1=O
inactive: SK-MEL-2 melanoma 103% | EKVX NSCLC 108% | SN12C renal 95.2% | UO-31 renal 115% | ACHN renal 104% | CAKI-1 renal 116% | A498 renal 81.3% | CCRF-CEM leukemia 99.7% | MOLT-4 leukemia 108%

C#CCn1c(C)cc(C)c(C#N)c1=O
inactive: SK-MEL-2 melanoma 108% | EKVX NSCLC 99.6% | UO-31 renal 85.6% | TK-10 renal 94.2% | ACHN renal 106% | CAKI-1 renal 95.2% | A498 renal 104% | CCRF-CEM leukemia 99.2% | MOLT-4 leukemia 111%

COC1=C(Br)C(=O)C(OC)=C(Br)C1=O
inactive: SK-MEL-2 melanoma 119% | EKVX NSCLC 105% | UO-31 renal 93.3% | TK-10 renal 95.7% | ACHN renal 104% | CAKI-1 renal 98.9% | A498 renal 128% | MOLT-4 leukemia 26.4%
active: CCRF-CEM leukemia -12.3%

N#CC1c2ccccc2-c2ccccc2N1C(=O)c1ccccc1 (configuration not stated)
inactive: SK-MEL-2 melanoma 72.7% | EKVX NSCLC 29.5% | UO-31 renal 42.5% | TK-10 renal 63.9% | ACHN renal 30.1% | CAKI-1 renal 37.4% | CCRF-CEM leukemia 41.7% | MOLT-4 leukemia 35.8%
active: A498 renal 8.67%

C=CC(=O)N[C@H](Cc1ccc(-c2cc(Cl)cc(Cl)c2)cc1)[C@H](O)[C@@H](O)C(=O)O
inactive: SK-MEL-2 melanoma 90% | EKVX NSCLC 90% | UO-31 renal 86.8% | TK-10 renal 81.7% | ACHN renal 101% | CAKI-1 renal 84% | A498 renal 80.6% | CCRF-CEM leukemia 80.2% | MOLT-4 leukemia 102%

CC(C)C[C@@H](NC(=O)[C@@H](Cc1ccccc1)NC(=O)c1cnccn1)B1O[C@H]2[C@H](O)[C@@H](C(=O)NCCCC[C@@H]3NC(=O)[C@@H](Cc4ccccc4)NC(=O)[C@H](CC(=O)O)NC(=O)CNC(=O)[C@H](CCCN=C(N)N)NC3=O)O[C@@H](CN)[C@H]2O1
active: SK-MEL-2 melanoma -38.5% | EKVX NSCLC -12.6% | UO-31 renal -16.4% | TK-10 renal -79.1% | ACHN renal -8.22% | CAKI-1 renal -44.2% | A498 renal -94.5% | CCRF-CEM leukemia 6.17% | MOLT-4 leukemia 0.435%

CCC1C(=O)COC1=O (configuration not stated)
inactive: SK-MEL-2 melanoma 87% | EKVX NSCLC 95.5% | SN12C renal 104% | UO-31 renal 95.7% | ACHN renal 103% | CAKI-1 renal 92.4% | CCRF-CEM leukemia 85.4% | MOLT-4 leukemia 92.9%

CN1CCN(CCOc2ccc(-c3cnc4c(-c5ccccc5F)cnn4c3)cc2)CC1
active: CCRF-CEM leukemia 5.37% | MOLT-4 leukemia -9.43%
inactive: SK-MEL-2 melanoma 91.9% | EKVX NSCLC 68.4% | SN12C renal 60.7% | UO-31 renal 39.1% | ACHN renal 55.7% | CAKI-1 renal 45.8%
